This experiment has as its system NCI-H1944. As to the kind of experiment: normalised cell viability (NPI; 0 = phenylarsine oxide control, 1 = DMSO control) (fraction of DMSO control); NCI-H1944 is a non-small cell lung cancer line; higher = more viable cells (less compound toxicity). The note with it: 6 days.
The mark [1] stands for this setting: glucocorticoid arm: hydrocortisone 2.75 uM co-treatment, compound 1 µM.
The mark [2] stands for this setting: glucocorticoid arm: hydrocortisone 2.75 uM co-treatment, compound 5 µM.
Setting [3] is: glucocorticoid arm: hydrocortisone 2.75 uM pre-treated 2 days and continued, compound 1 µM.
Setting [4] is: glucocorticoid arm: hydrocortisone 2.75 uM pre-treated 2 days and continued, compound 5 µM.
Where [5] appears, read: glucocorticoid arm: vehicle, compound 1 µM.
Where [6] appears, read: glucocorticoid arm: vehicle, compound 5 µM.

Counter-ions that a name gives are not always drawn. ± gives the standard deviation of the averaged measurements. In all, about 1,900 compounds were measured (“normalised cell viability (NPI; 0 = phenylarsine oxide control, 1 = DMSO control)”: median about 1, lowest 2% from about 0.039 on). The sample as a whole holds a higher share of the lowest values than the screen did.
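Also: CTB read-out in 384-well plates, triplicate wells, NPI normalised per plate against 1 µM phenylarsine oxide (0) and 0.1% DMSO (1) controls.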

In the case of `CCCCCCCCCCCCCCCc1cccc(O)c1C(=O)O` [Anacardic acid], the normalised cell viability runs as follows: under setting [1], 1 ± 0.015; under setting [2], 1.02 ± 0.0063; under setting [3], 1.01 ± 0.012; under setting [4], 1.02 ± 0.022; under setting [5], 1 ± 0.024; under setting [6], 1.01 ± 0.019.

Regarding `S=C(S)N1CCCC1` [Ammonium pyrrolidinedithiocarbamate], the normalised cell viability came to 1 ± 0.015 under setting [1]; 0.994 ± 0.024 under setting [2]; 1.01 ± 0.018 under setting [3]; 1.004 ± 0.01 under setting [4]; 1.002 ± 0.0076 under setting [5]; 0.416 ± 0.095 under setting [6].

For the compound `N=c1ccn2c(n1)O[C@H]1[C@H](O)[C@@H](CO)O[C@H]12` [Ancitabine hydrochloride], the normalised cell viability worked out at 0.16 ± 0.012 under setting [1]; 0.103 ± 0.012 under setting [2]; 0.652 ± 0.079 under setting [3]; 0.211 ± 0.0064 under setting [4]; 0.0511 ± 0.0082 under setting [5]; 0.0465 ± 0.00057 under setting [6].

`FC(F)c1nc2ccccc2n1-c1nc(N2CCOCC2)nc(N2CCOCC2)n1`: the normalised cell viability came out at 0.649 ± 0.029 under setting [1]; 0.627 ± 0.013 under setting [2]; 0.603 ± 0.038 under setting [3]; 0.702 ± 0.054 under setting [4]; 0.691 ± 0.048 under setting [5]; 0.831 ± 0.028 under setting [6].

Regarding `CS(=O)(=O)N1CCc2c(-c3cnc(N)nc3)nc(N3CCOCC3)nc21`, the normalised cell viability runs as follows: under setting [1], 0.528 ± 0.021; under setting [2], 0.513 ± 0.01; under setting [3], 0.552 ± 0.058; under setting [4], 0.627 ± 0.034; under setting [5], 0.491 ± 0.024; under setting [6], 0.651 ± 0.064.

With `Nc1cc(C(F)(F)F)c(-c2cc(N3CCOCC3)nc(N3CCOCC3)n2)cn1`, the normalised cell viability under setting [1] was 0.6 ± 0.048; the normalised cell viability under setting [2] was 0.203 ± 0.0045; the normalised cell viability under setting [3] worked out at 0.713 ± 0.038; the normalised cell viability under setting [4] came to 0.411 ± 0.029; the normalised cell viability under setting [5] came out at 0.613 ± 0.059; the normalised cell viability under setting [6] is 0.0297 ± 0.0061.

As for `CSc1nc(N)c2ncn([C@@H]3O[C@H](COP(=O)(O)OP(=O)(O)O)[C@@H](O)[C@H]3O)c2n1` [2-Methylthioadenosine diphosphate trisodium], the normalised cell viability was found to be 1.007 ± 0.0058 under setting [1]; 1.02 ± 0.026 under setting [2]; 1.01 ± 0.012 under setting [3]; 1.06 ± 0.082 under setting [4]; 0.9917 ± 0.0072 under setting [5]; 1 ± 0.017 under setting [6].

Turning to `C[C@@H]1C(=O)O[C@H]2C[C@@]34[C@H]5C[C@@H](C(C)(C)C)[C@]36[C@@H](OC(=O)[C@@H]6O)O[C@@]4(C(=O)O5)[C@]21O` [Ginkgolide A], the normalised cell viability under setting [1] came to 0.9947 ± 0.0084; the normalised cell viability under setting [2] came out at 0.986 ± 0.01; the normalised cell viability under setting [3] was found to be 0.994 ± 0.016; the normalised cell viability under setting [4] stood at 0.997 ± 0.02; the normalised cell viability under setting [5] came to 1.002 ± 0.0072; the normalised cell viability under setting [6] amounted to 0.9947 ± 0.0051.

Turning to `CCc1c(C(=O)NCCc2ccc(N3CCCCC3)cc2)[nH]c2ccc(Cl)cc12`, the normalised cell viability runs as follows: under setting [1], 1.01 ± 0.018; under setting [2], 0.993 ± 0.021; under setting [3], 1.027 ± 0.0058; under setting [4], 0.999 ± 0.011; under setting [5], 1 ± 0.0095; under setting [6], 0.982 ± 0.012.

With `NCC=CC(=O)O` (stereo in doubt) [cis-4-Aminocrotonic acid], the normalised cell viability is 0.992 ± 0.0092 under setting [1]; 0.993 ± 0.015 under setting [2]; 0.9857 ± 0.0042 under setting [3]; 0.9765 ± 0.0092 under setting [4]; 0.973 ± 0.0079 under setting [5]; 0.9753 ± 0.0086 under setting [6].

As to `C[C@H]1C[C@H]2[C@@H]3CCC4=CC(=O)C=C[C@]4(C)[C@@]3(Cl)[C@@H](O)C[C@]2(C)[C@@]1(O)C(=O)CO` [Beclomethasone], the normalised cell viability under setting [1] stood at 0.998 ± 0.0017; the normalised cell viability under setting [2] turned out to be 1.02 ± 0.01; the normalised cell viability under setting [3] amounted to 1.01 ± 0.01; the normalised cell viability under setting [4] is 1; the normalised cell viability under setting [5] turned out to be 0.803 ± 0.031; the normalised cell viability under setting [6] was found to be 0.738 ± 0.039.

In the case of `CC(C)[C@H](C(=O)Nc1ccc(C(=O)NO)cc1)c1ccccc1`, the normalised cell viability under setting [1] turned out to be 0.752 ± 0.021; the normalised cell viability under setting [2] is 0.00258 ± 0.00047; the normalised cell viability under setting [3] came to 0.897 ± 0.021; the normalised cell viability under setting [4] came out at 0.00754 ± 0.0016; the normalised cell viability under setting [5] was 0.172 ± 0.0081; the normalised cell viability under setting [6] is 0.00052 ± 0.00049.

For the compound `CCCCN(Cc1ccc(C(=O)NO)cc1)C(=O)Nc1ccccc1` [Nexturastat A], the normalised cell viability is, setting by setting: under setting [1], 0.949 ± 0.017; under setting [2], 0.9863 ± 0.0097; under setting [3], 0.97 ± 0.02; under setting [4], 0.963 ± 0.027; under setting [5], 1.001 ± 0.009; under setting [6], 0.967 ± 0.014.

`N#CC(=C(/N)Sc1ccccc1N)/C(C#N)=C(\N)Sc1ccccc1N`: the normalised cell viability is, setting by setting: under setting [1], 1.02 ± 0.011; under setting [2], 1.08 ± 0.025; under setting [3], 0.976 ± 0.016; under setting [4], 1.01 ± 0.027; under setting [5], 1.023 ± 0.0058; under setting [6], 1.02 ± 0.015.

As to `CC#CCOC(=O)c1c(C)nc2sc3c(c2c1N)CCC(O)C3` (stereo not given), the normalised cell viability was determined as 1.02 ± 0.021 under setting [1]; 1 ± 0.019 under setting [2]; 1.03 ± 0.038 under setting [3]; 1.03 ± 0.017 under setting [4]; 1.013 ± 0.0058 under setting [5]; 1.013 ± 0.0058 under setting [6].

`COC1=C(OC)C(=O)c2ccccc2C1=O` [2,3-Dimethoxy-1,4-naphthoquinone]: the normalised cell viability under setting [1] turned out to be 0.994 ± 0.01; the normalised cell viability under setting [2] came to 0.905 ± 0.047; the normalised cell viability under setting [3] is 0.994 ± 0.0066; the normalised cell viability under setting [4] turned out to be 0.956 ± 0.01; the normalised cell viability under setting [5] came out at 0.997 ± 0.0027; the normalised cell viability under setting [6] was 0.8913 ± 0.0032.

Consider `CCCCCC[C@@H]([C@@H](C)O)n1cnc2c(N)ncnc21` [erythro-9-(2-Hydroxy-3-nonyl)adenine hydrochloride], for which the normalised cell viability reads like this: under setting [1], 0.999 ± 0.001; under setting [2], 0.992 ± 0.024; under setting [3], 0.987 ± 0.012; under setting [4], 0.997 ± 0.023; under setting [5], 0.973 ± 0.0053; under setting [6], 0.9777 ± 0.0055.

For the compound `CCCCCCCCCCCCCCCCCCOCC(COP(=O)([O-])OCC[N+](C)(C)C)OC` (stereo not given), the normalised cell viability is 1.006 ± 0.0063 under setting [1]; 0.993 ± 0.015 under setting [2]; 0.9897 ± 0.0011 under setting [3]; 0.989 ± 0.028 under setting [4]; 0.9853 ± 0.0049 under setting [5]; 0.9957 ± 0.0059 under setting [6].

As to `CC(C)c1ccccc1Cc1cc(C(=O)Nc2ccc(S(=O)(=O)c3ccccc3C(C)(C)C)cc2)c(O)c(O)c1O`, the normalised cell viability is, setting by setting: under setting [1], 0.9933 ± 0.0099; under setting [2], 0.826 ± 0.049; under setting [3], 0.998 ± 0.014; under setting [4], 0.961 ± 0.018; under setting [5], 1.007 ± 0.0058; under setting [6], 0.813 ± 0.033.

Regarding `CC(=O)NCC(=O)N1[C@@H]2CC[C@H]1c1ccc(Nc3ncc(C(F)(F)F)c(NC4CCC4)n3)cc12`, the normalised cell viability is, setting by setting: under setting [1], 0.712 ± 0.0091; under setting [2], 0.552 ± 0.019; under setting [3], 0.83 ± 0.0095; under setting [4], 0.717 ± 0.01; under setting [5], 0.301 ± 0.018; under setting [6], 0.201 ± 0.017.

Regarding `C/C(=C\c1csc(C)n1)[C@@H]1C[C@@H]2O[C@]2(C)CCC[C@H](C)[C@H](O)[C@@H](C)C(=O)C(C)(C)[C@@H](O)CC(=O)N1` [Ixabepilone], the normalised cell viability runs as follows: under setting [1], 0.132 ± 0.012; under setting [2], 0.146 ± 0.018; under setting [3], 0.484 ± 0.023; under setting [4], 0.477 ± 0.05; under setting [5], 0.0322 ± 0.0044; under setting [6], 0.032 ± 0.004.

For `CC(C)C[C@@H]1NC(=O)[C@@H](C(C)C)NC(=O)[C@@H]2CCCN2C(=O)[C@@H](CC(=O)O)NC(=O)[C@@H](Cc2c[nH]c3ccccc23)NC1=O`, the normalised cell viability is, setting by setting: under setting [1], 1.01 ± 0.014; under setting [2], 1 ± 0.018; under setting [3], 1.02 ± 0.025; under setting [4], 1.003 ± 0.0061; under setting [5], 0.9943 ± 0.005; under setting [6], 1.013 ± 0.0058.

Take `Cc1ncc(-c2ccnc(Nc3ccc(S(C)(=O)=O)cc3)n2)n1C(C)C`: the normalised cell viability under setting [1] worked out at 0.584 ± 0.057; the normalised cell viability under setting [2] is 0.062 ± 0.0037; the normalised cell viability under setting [3] worked out at 0.705 ± 0.061; the normalised cell viability under setting [4] worked out at 0.319 ± 0.083; the normalised cell viability under setting [5] amounted to 0.191 ± 0.045; the normalised cell viability under setting [6] was 0.0177 ± 0.0014.

As for `CN(C)CCC(c1ccc(Cl)cc1)c1ccccn1` (single isomer, unassigned; (+)) [(+)-Chlorpheniramine maleate], the normalised cell viability reads like this: under setting [1], 0.9827 ± 0.0045; under setting [2], 0.997 ± 0.012; under setting [3], 0.979 ± 0.004; under setting [4], 1.005 ± 0.0071; under setting [5], 0.968 ± 0.011; under setting [6], 0.978 ± 0.003.

`CCCCC1(C2CCCC2)Cc2cc(OCC(=O)O)c(Cl)c(Cl)c2C1=O` (stereo in doubt) [R(+)-Butylindazone]: the normalised cell viability reads like this: under setting [1], 0.9903 ± 0.0064; under setting [2], 0.958 ± 0.011; under setting [3], 0.988 ± 0.01; under setting [4], 0.965 ± 0.028; under setting [5], 0.983 ± 0.006; under setting [6], 0.9887 ± 0.004.
